Laboratory results published in the supplement of paper PMC9262897, “Low-cost anti-mycobacterial drug discovery using engineered E. coli” (Nature Communications, 2022).
Where a name gives a salt, the structure may show the parent alone. ± gives the standard deviation of the averaged measurements.

Each molecule was assayed on E. coli TESEC Mtb DapB (assay: growth (OD600 after 10 h); higher = more growth (less inhibition)). Conditions: arabinose induction (level): High; compound 0.1 mM; raw OD600 reference: median of DMSO wells […], cell-free background 0.041.
Procedure: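 TESEC E. coli strains in which the native enzyme is deleted and replaced by arabinose-inducible Mtb Asd, DapB, CysH or TrpD, each grown in its selective medium. Strains were screened against the Prestwick library at 0.1 mM and 1% DMSO in 384-well format at low and high arabinose induction. Growth is read as OD600 after 10 h in triplicate.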
Work on `CCSc1ccc2c(c1)N(CCCN1CCN(C)CC1)c1ccccc1S2` [Thiethylperazine dimalate] yielded a growth of 0.0474 ± 0.0002.
For `Cc1onc(-c2c(Cl)cccc2Cl)c1C(=O)N[C@@H]1C(=O)N2[C@@H]1SC(C)(C)[C@@H]2C(=O)O` [Dicloxacillin sodium salt hydrate], the growth was 0.188 ± 0.028.
`CCN[C@H]1C[C@H](C)S(=O)(=O)c2sc(S(N)(=O)=O)cc21` [Dorzolamide hydrochloride] gave a growth of 0.199 ± 0.016.
`NS(=O)(=O)c1cc2c(cc1Cl)NC(C(Cl)Cl)NS2(=O)=O` (stereo not given) [Trichlormethiazide] gave a growth of 0.191 ± 0.0022.
Molecule `CC[C@@]1(O)C(=O)OCc2c1cc1n(c2=O)Cc2cc3c(CN(C)C)c(O)ccc3nc2-1` [Topotecan] has a growth of 0.202 ± 0.067.
`CCN(CC)Cc1cc(Nc2ccnc3cc(Cl)ccc23)ccc1O` [Amodiaquin dihydrochloride dihydrate] was tested, and the growth was 0.209 ± 0.017.
With `CCCOc1ccccc1-c1nc2[nH]nnc2c(=O)[nH]1` [Zaprinast] the growth was 0.191 ± 0.0075.
In the case of `CC(=O)O[C@]1(C(C)=O)CC[C@H]2[C@@H]3C=C(Cl)C4=CC(=O)[C@@H]5C[C@@H]5[C@]4(C)[C@H]3CC[C@@]21C` [Cyproterone acetate], the growth is reported as 0.135 ± 0.01.
`CCOC(=O)[C@H](CCc1ccccc1)N[C@H]1CCc2ccccc2N(CC(=O)O)C1=O` [Benazepril HCl] was tested, and the growth was 0.198 ± 0.0085.
`C#C[C@]1(O)CC[C@H]2[C@@H]3CCC4=Cc5oncc5C[C@]4(C)[C@H]3CC[C@@]21C` [Danazol] was tested, and the growth was 0.169 ± 0.0079.
`CC1(C)O[C@@H]2C[C@H]3[C@@H]4C[C@H](F)C5=CC(=O)C=C[C@]5(C)[C@H]4[C@@H](O)C[C@]3(C)[C@]2(C(=O)CO)O1` [Flunisolide] was tested, and the growth was 0.214 ± 0.021.
`O=c1n(CCCN2CCN(c3cccc(Cl)c3)CC2)nc2ccccn12` [Trazodone hydrochloride] was tested, and the growth was 0.189 ± 0.014.
Molecule `CCOC1O[C@H]([C@@H](COCc2ccccc2)OCc2ccccc2)[C@H](OCc2ccccc2)[C@H]1O` (stereo not given in full) [Tribenoside] has a growth of 0.155 ± 0.0039.
With `Cc1c(Cl)cccc1Nc1ccccc1C(=O)O` [Tolfenamic acid] the growth was 0.0686 ± 0.0054.
With `CCCCC(CC)CN1CN(CC(CC)CCCC)CC(C)(N)C1` (stereo not given) [Hexetidine] the growth was 0.218 ± 0.018.
For `OC[C@H]1O[C@@H](Oc2ccc(O)cc2)[C@H](O)[C@@H](O)[C@@H]1O` [Arbutin], the growth was 0.209 ± 0.003.
In the case of `CC(=O)[C@H]1CC[C@H]2[C@@H]3CC=C4C[C@@H](O)CC[C@]4(C)[C@H]3CC[C@]12C` [Pregnenolone], the growth is reported as 0.191 ± 0.0035.
Work on `Nc1ccn([C@H]2CC[C@@H](CO)O2)c(=O)n1` [Zalcitabine] yielded a growth of 0.204 ± 0.015.
`CN1CCC(=C2c3ccccc3CC(=O)c3sccc32)CC1` [Ketotifen fumarate] was tested, and the growth was 0.239 ± 0.043.
`COc1cc(C(=O)NC2CCCNC2)cc(OC)c1OC` (stereo not given) [Troxipide] showed a growth of 0.19 ± 0.012.

Same assay, conditions: arabinose induction (level): Low; compound 0.1 mM; raw OD600 reference: median of DMSO wells 0.227, cell-free background 0.041
Molecule `CCSc1ccc2c(c1)N(CCCN1CCN(C)CC1)c1ccccc1S2` [Thiethylperazine dimalate] has a growth of 0.04737 ± 0.00025.
Molecule `Cc1onc(-c2c(Cl)cccc2Cl)c1C(=O)N[C@@H]1C(=O)N2[C@@H]1SC(C)(C)[C@@H]2C(=O)O` [Dicloxacillin sodium salt hydrate] has a growth of 0.226 ± 0.018.
With `CCN[C@H]1C[C@H](C)S(=O)(=O)c2sc(S(N)(=O)=O)cc21` [Dorzolamide hydrochloride] the growth was 0.253 ± 0.023.
`NS(=O)(=O)c1cc2c(cc1Cl)NC(C(Cl)Cl)NS2(=O)=O` (stereo not given) [Trichlormethiazide] showed a growth of 0.246 ± 0.041.
`CC[C@@]1(O)C(=O)OCc2c1cc1n(c2=O)Cc2cc3c(CN(C)C)c(O)ccc3nc2-1` [Topotecan] showed a growth of 0.178 ± 0.014.
With `CCN(CC)Cc1cc(Nc2ccnc3cc(Cl)ccc23)ccc1O` [Amodiaquin dihydrochloride dihydrate] the growth was 0.28 ± 0.06.
In the case of `CCCOc1ccccc1-c1nc2[nH]nnc2c(=O)[nH]1` [Zaprinast], the growth is reported as 0.199 ± 0.024.
Molecule `CC(=O)O[C@]1(C(C)=O)CC[C@H]2[C@@H]3C=C(Cl)C4=CC(=O)[C@@H]5C[C@@H]5[C@]4(C)[C@H]3CC[C@@]21C` [Cyproterone acetate] has a growth of 0.131 ± 0.011.
`CCOC(=O)[C@H](CCc1ccccc1)N[C@H]1CCc2ccccc2N(CC(=O)O)C1=O` [Benazepril HCl] was tested, and the growth was 0.24 ± 0.038.
For `C#C[C@]1(O)CC[C@H]2[C@@H]3CCC4=Cc5oncc5C[C@]4(C)[C@H]3CC[C@@]21C` [Danazol], the growth was 0.176 ± 0.0079.
For `CC1(C)O[C@@H]2C[C@H]3[C@@H]4C[C@H](F)C5=CC(=O)C=C[C@]5(C)[C@H]4[C@@H](O)C[C@]3(C)[C@]2(C(=O)CO)O1` [Flunisolide], the growth was 0.241 ± 0.01.
For `O=c1n(CCCN2CCN(c3cccc(Cl)c3)CC2)nc2ccccn12` [Trazodone hydrochloride], the growth was 0.243 ± 0.057.
`CCOC1O[C@H]([C@@H](COCc2ccccc2)OCc2ccccc2)[C@H](OCc2ccccc2)[C@H]1O` (stereo not given in full) [Tribenoside] showed a growth of 0.155 ± 0.016.
Work on `Cc1c(Cl)cccc1Nc1ccccc1C(=O)O` [Tolfenamic acid] yielded a growth of 0.0876 ± 0.044.
Work on `CCCCC(CC)CN1CN(CC(CC)CCCC)CC(C)(N)C1` (stereo not given) [Hexetidine] yielded a growth of 0.225 ± 0.033.
With `OC[C@H]1O[C@@H](Oc2ccc(O)cc2)[C@H](O)[C@@H](O)[C@@H]1O` [Arbutin] the growth was 0.246 ± 0.051.
`CC(=O)[C@H]1CC[C@H]2[C@@H]3CC=C4C[C@@H](O)CC[C@]4(C)[C@H]3CC[C@]12C` [Pregnenolone] showed a growth of 0.184 ± 0.009.
Work on `Nc1ccn([C@H]2CC[C@@H](CO)O2)c(=O)n1` [Zalcitabine] yielded a growth of 0.24 ± 0.04.
In the case of `CN1CCC(=C2c3ccccc3CC(=O)c3sccc32)CC1` [Ketotifen fumarate], the growth is reported as 0.217 ± 0.02.
Molecule `COc1cc(C(=O)NC2CCCNC2)cc(OC)c1OC` (stereo not given) [Troxipide] has a growth of 0.216 ± 0.0046.
